{
  "source": "PubChem BioAssay AID463173",
  "about": "(ICCB-Longwood Screening Facility, Harvard Medical School, 2010)",
  "note": "In all, about 52,000 compounds went through this assay and about 4,300 (8.3%) were called active. No stated cut-off is given here; in the data, active means survival mostly below about 52% (no sharp cut-off); inactive means mostly above about 56%. The entries come from a sample that favours actives as a whole.",
  "data": [
    {"test_system": "DeltatarO mutant", "assay": "S. aureus survival, RN4220 and DeltatarO strains – OD600, teichoic acid synthesis inhibitors, primary screen (AID 463173)", "conditions": "S. aureus RN4220 wild type/DeltatarO growth, OD600, 18 h, stronger effect = lower value, screened at 18.75 µg/mL (by protocol)", "values": [
      {"smiles": "COc1ccc(CC(=O)N2CC(=O)Nc3ccc(Br)cc3C2c2ccc(F)cc2)cc1OC", "note": "(stereo not given)", "survival": "175% (inactive)"},
      {"smiles": "CCc1ccc(N(CC(=O)N2CCCCC2)S(C)(=O)=O)cc1", "survival": "105% (inactive)"},
      {"smiles": "CCC(Nc1ccc(-c2nc(-c3ccccn3)no2)cc1[N+](=O)[O-])c1ccccc1", "note": "(stereo not given)", "survival": "41% (active)"},
      {"smiles": "CCc1nn(CCCC(=O)N2CCN(c3ccc(OC)cc3)CC2)c(=O)c2cc3occc3n12", "survival": "87% (inactive)"},
      {"smiles": "Cc1cccc(Cc2c(C)nc3nc(SCc4cccc(F)c4)nn3c2C)c1", "survival": "78% (inactive)"},
      {"smiles": "COC(=O)C1=NN(C(=O)c2cccc(OC)c2)C(C)(O)C1", "note": "(stereo not given)", "survival": "104% (inactive)"},
      {"smiles": "CCOc1ccc(CNC(=O)Cn2c(=O)c3cccn3c3ccccc32)cc1", "survival": "60% (inactive)"},
      {"smiles": "O=C(CC(c1cccs1)N1Cc2ccccc2C1=O)Nc1ccccc1F", "note": "(stereo not given)", "survival": "78% (inactive)"},
      {"smiles": "CCN(CC)CCCNC(=O)c1cnc(SC)nc1-c1ccccc1", "survival": "69% (inactive)"},
      {"smiles": "O=C(Cc1ccccc1)Nc1sc2c(c1C(=O)Nc1ccccc1Cl)CCCC2", "survival": "31% (active)"},
      {"smiles": "COc1ccc(CNC(=O)c2cc3cccc4c3n2CC(C)S4)c(OC)c1", "note": "(stereo not given)", "survival": "122% (inactive)"},
      {"smiles": "CCOC(=O)c1c(Nc2ccc(OC)cc2)nnc(-c2ccccc2)c1-c1ccccc1", "survival": "7% (active)"},
      {"smiles": "CC(=O)N1CCC2(CC1)OC(=O)C(C)=C2C(=O)Nc1cccc(Cl)c1C", "survival": "70% (inactive)"},
      {"smiles": "CCc1c(C)nc2cc(-c3cc(OC)cc(OC)c3)nn2c1NCCCN(CC)CC", "survival": "113% (inactive)"},
      {"smiles": "CCC(C)NC(=O)c1ccccc1NC(=O)CN1C(=O)c2cccc3cccc1c23", "note": "(stereo not given)", "survival": "50% (inactive)"},
      {"smiles": "CNC(=O)c1c[nH]c2ccc(S(=O)(=O)Nc3cccc(Cl)c3C)cc2c1=O", "survival": "91% (inactive)"},
      {"smiles": "CCCC1CC(C)(c2csc(NCC)n2)OC1=O", "note": "(stereo not given)", "survival": "71% (active)"},
      {"smiles": "C=C(C)Cn1c(SCC(=O)c2ccc(OC)cc2)nc2sc3c(c2c1=O)CCCC3", "survival": "75% (inactive)"},
      {"smiles": "COc1ccc2c(c1)cc1c(=O)n(CC(=O)NCCCOC(C)C)nc(C)n12", "survival": "80% (inactive)"},
      {"smiles": "COc1ccc(OC)c(NC(=O)c2ccc3c(Cl)c4c(nc3c2)CCCC4)c1", "survival": "82% (inactive)"},
      {"smiles": "Cc1ccc2oc(C(=O)Nc3nnc(CC(C)C)s3)cc(=O)c2c1", "survival": "63% (inactive)"},
      {"smiles": "Cc1cc(NC(=O)C2CCCN(S(=O)(=O)c3ccc(Br)s3)C2)ccc1Br", "note": "(stereo not given)", "survival": "68% (inactive)"},
      {"smiles": "Cc1ccc(-c2nc3scc(CCNS(=O)(=O)c4ccc(Oc5ccccc5)cc4)n3n2)cc1", "survival": "115% (inactive)"},
      {"smiles": "O=C(N/N=C/c1ccc(-c2ccc(Cl)c(C(=O)O)c2)o1)c1ccncc1", "survival": "68% (inactive)"},
      {"smiles": "COc1ccccc1NC(=O)CCS(=O)(=O)c1cc2c3c(c1)CCN3C(=O)CC2", "survival": "99% (inactive)"},
      {"smiles": "Cc1c(Cl)cccc1Nc1nc(N)nc(CSc2nc3ccccc3s2)n1", "survival": "24% (active)"},
      {"smiles": "COCCCNC(=O)CCC(=O)N1Cc2ccccc2Oc2ncccc21", "survival": "84% (inactive)"},
      {"smiles": "COc1ccc(-c2cc(C(=O)OC(C)C(=O)c3ccccc3)c3cccc(Cl)c3n2)cc1", "note": "(stereo not given)", "survival": "76% (inactive)"},
      {"smiles": "COc1ccc(CNC(=O)CN2C(=O)COc3ccc(S(=O)(=O)Nc4ccccc4)cc32)cc1", "survival": "66% (inactive)"},
      {"smiles": "O=C(O)CCN1C(=O)CSC1=O", "survival": "72% (inactive)"},
      {"smiles": "CCOC(=O)c1scc(-c2ccccc2)c1S(=O)(=O)N1CCN(c2ccccc2OC)CC1", "survival": "94% (inactive)"},
      {"smiles": "COc1ccc(Nc2nc3ccccc3nc2NS(=O)(=O)c2ccc(C)cc2)c(OC)c1", "survival": "63% (inactive)"},
      {"smiles": "CCOc1ccc(NC(=O)CC2C(=O)OCCN2CC)cc1", "note": "(stereo not given)", "survival": "56% (inactive)"},
      {"smiles": "CCOC(=O)c1cc2c(=O)n3ccccc3nc2n(C(C)C)c1=NC(=O)C(C)(C)Oc1ccc(Cl)cc1", "survival": "57% (inactive)"},
      {"smiles": "Cc1nn(-c2nc3ccccc3[nH]2)c(N)c1-c1ccccc1", "survival": "2% (active)"},
      {"smiles": "COc1cccc(-c2nc(S(=O)(=O)c3ccccc3)c(N3CCC(C)CC3)o2)c1", "survival": "50% (inactive)"},
      {"smiles": "COc1ccc(-c2noc(CSc3nc4ccc(C)cc4[nH]3)n2)cc1", "survival": "39% (active)"},
      {"smiles": "Cc1ccc(CNC(=O)Cc2csc3ccccc23)cc1", "survival": "93% (inactive)"},
      {"smiles": "Cc1ccc(O)c(CNc2cccc3cccnc23)c1", "survival": "79% (inactive)"},
      {"smiles": "Cc1ccn2c(NC(=O)c3cccc(Cl)c3)c(-c3ccccc3)nc2c1", "survival": "65% (inactive)"},
      {"smiles": "COc1ccc(CCNC(=O)c2ccc3c(c2)N(Cc2ccc(F)cc2)C(=O)CS3)cc1OC", "survival": "117% (inactive)"},
      {"smiles": "COc1ccc(CN2C(=O)N(c3ccc(F)cc3)C(=O)C2CC(=O)Nc2cc(OC)cc(OC)c2)cc1", "note": "(stereo not given)", "survival": "81% (inactive)"},
      {"smiles": "Cc1cccn2c(=O)c3cc(C#N)c(=O)n(-c4nnc(SCc5ccc(Cl)cc5)s4)c3nc12", "survival": "81% (inactive)"},
      {"smiles": "O=C(Nc1nc2ccccc2n1CCOc1ccccc1Cl)c1ccccc1", "survival": "17% (active)"},
      {"smiles": "Cc1ccc(C(=O)N2CC(=O)Nc3ccc(Br)cc3C2c2ccc(F)cc2)cc1C", "note": "(stereo not given)", "survival": "66% (inactive)"},
      {"smiles": "O=C(NCCc1nc2ccccc2n1Cc1ccccc1F)c1ccc(F)cc1", "survival": "81% (inactive)"},
      {"smiles": "CCCN(CCC)C(=O)c1nn(C)c2c1CSc1ccc(C)cc1-2", "survival": "92% (inactive)"},
      {"smiles": "CCCOC(=O)c1ccc(Nc2c(C(=O)OCC)cnc3c(C)cc(Cl)cc23)cc1", "survival": "11% (active)"},
      {"smiles": "COc1ccc(-c2noc(CNS(=O)(=O)c3ccc(Br)cc3)n2)cc1OC", "survival": "70% (inactive)"},
      {"smiles": "Cc1ccc(-n2nc3c(=O)n(CCCC(=O)NCCc4ccccc4Cl)nc(C)c3c2C)cc1", "survival": "91% (inactive)"},
      {"smiles": "Cn1c(C(O)c2ccccc2)n[nH]c1=S", "note": "(stereo not given)", "survival": "93% (inactive)"},
      {"smiles": "COc1ccc(Br)c2c1-c1nc(NC(=O)c3ccc(F)cc3)sc1C2", "survival": "67% (inactive)"},
      {"smiles": "CCOC(=O)C1=C(CN(CC)Cc2ccccc2)NC(=O)NC1c1ccc(OC)cc1", "note": "(stereo not given)", "survival": "65% (inactive)"},
      {"smiles": "COc1ccc(-c2noc(-c3nnn(-c4cc(C)ccc4C)c3N)n2)cc1", "survival": "81% (inactive)"},
      {"smiles": "OCc1cnc(SCc2ccc(F)cc2)n1Cc1ccc(F)cc1", "survival": "88% (inactive)"},
      {"smiles": "COc1ccc(N(C)C(=O)c2cc3c(s2)-c2c(C)cccc2OC3)c(OC)c1", "survival": "-1% (active)"},
      {"smiles": "CC(=O)Nc1ccc(OCc2cc(=O)n3ccccc3n2)cc1", "survival": "76% (inactive)"},
      {"smiles": "COc1ccc(CNS(=O)(=O)c2cnc(N)nc2)c(OC)c1", "survival": "83% (inactive)"},
      {"smiles": "O=C(Cn1c(=O)oc2cc(S(=O)(=O)N3CCCCCC3)ccc21)NCc1ccccc1Cl", "survival": "78% (inactive)"},
      {"smiles": "Cc1ccc(-c2nc3c(cnn3-c3ccccc3)c(=O)n2-c2cccc(Cl)c2)cc1", "survival": "33% (active)"}
    ]}
  ]
}
